Test [1] can be described thus: qHTS assay to identify small molecule antagonists of the retinoid-related orphan receptor gamma (ROR-gamma) signaling pathway - cell viability counter screen (AID 1159520). For activity, negative = cytotoxicity: % is set by controls: 0 for no effect and ±100 for the full control effect. Note: nearly all actives have a fitted effect of over 50% in size. Note: potency is the fitted concentration of half-maximal effect. An outline of the steps:
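Tet-on ROR gamma CHO cells (1,000/well) were plated 4 hr, given compounds in DMSO for 2 hr at 37 C, then induced with 1 uM final doxycycline for 16 hr. Viability was read as ATP by CellTiter-Glo luminescence after 30 min.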
(Quantitative high-throughput screening tests each substance at several concentrations.)

A short description of test [2]: qHTS assay to identify small molecule agonists of the AP-1 signaling pathway (AID 1159526; calls by dose curve; note: % is set by controls: 0 for no effect and ±100 for the full control effect).
For test [3], the target named is Retinoic acid receptor RXR-alpha (Homo sapiens) (UniProt P19793). The test is described as follows: qHTS assay to identify small molecule agonists of the RXR signaling pathway (AID 1159527; calls by dose curve; note: nearly all actives have a fitted effect of over 35% in size; note: potency is the fitted concentration of half-maximal effect). Put shortly:
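qHTS of the Tox21 10K library in GeneBLAzer RXR-alpha HEK 293T cells carrying a beta-lactamase reporter […]; 16 hr treatment, 9-cis retinoic acid as agonist control, FRET read-out.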

A short description of test [4]: qHTS assay to identify small molecule agonists of the RXR signaling pathway - cell viability counter screen (AID 1159529). Note: nearly all actives have a fitted effect of over 50% in size. Note: potency is the fitted concentration of half-maximal effect. An outline of the steps:
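Cell viability is measured by CellTiter-Glo luminescence, 30 min at room temperature, in wells already read for beta-lactamase. Engineered HEK 293T cells (RXR-alpha-UAS-bla) are dosed 16 hr at 37 C. Tetraoctyl ammonium bromide serves as positive control.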

Test [5] in a line: qHTS assay to identify small molecule antagonists of the retinoid acid receptor (RAR) signaling pathway - cell viability counter screen (AID 1159551). Note: % is set by controls: 0 for no effect and ±100 for the full control effect; nearly all actives have a fitted effect of over 35% in size. An outline of the steps: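 Cytotoxicity counter screen in C3RL4 cells: 6 h compound exposure with 1 uM retinol (final), viability from cellular ATP by luminescence.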
A short description of test [6]: qHTS assay to identify small molecule antagonists of the retinoic acid receptor (RAR) signaling pathway (AID 1159552; note: nearly all actives have a fitted effect of over 50% in size; note: potency is the fitted concentration of half-maximal effect). Put shortly: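 Quantitative HTS in C3RL4 RARE-luciferase reporter cells. Compounds were added with 1 uM (final) retinol; luminescence was read after 6 hr.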
The nature of test [7]: qHTS assay to identify small molecule agonists of the peroxisome proliferator-activated receptor delta (PPARd) signaling pathway - cell viability counter screen (AID 743211). Note: nearly all actives have a fitted effect of over 55% in size. Note: potency is the fitted concentration of half-maximal effect. Put shortly: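 Viability of GeneBLAzer PPARd UAS-bla HEK293H cells was assessed after 17 h compound incubation at 37C, using CellTiter-Glo reagent added after the reporter read and luminescence recorded 30 min later.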

The nature of test [8]: qHTS assay to identify small molecule antagonists of the peroxisome proliferator-activated receptor delta (PPARd) signaling pathway - cell viability counter screen (AID 743213). Note: nearly all actives have a fitted effect of over 50% in size. Note: potency is the fitted concentration of half-maximal effect. An outline of the steps:
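Luminescence from CellTiter-Glo, added after the bla read and incubated 30 min at room temperature, gives viability of HEK293H PPARd-bla cells exposed to compounds for 17 h at 37 C with 300 nM L165041.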

Test [9] can be described thus: qHTS assay to identify small molecule agonists of the farnesoid-X-receptor (FXR) signaling pathway - cell viability counter screen (AID 743218). Note: nearly all actives have a fitted effect of over 45% in size. Note: potency is the fitted concentration of half-maximal effect. Put shortly: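 Cytotoxicity counter-screen run in parallel, same wells: FXR-UAS-bla HEK 293T cells dosed 16 h at 37 C, viability read by CellTiter-Glo luminescence after 30 min at room temperature.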
Test [10] can be described thus: qHTS assay to identify small molecule antagonists of the farnesoid-X-receptor (FXR) signaling pathway - cell viability counter screen (AID 743221; active = well fitted cell-killing curve with a large enough effect in the repeat runs, not every such curve was filed as active; note: nearly all actives have a fitted effect of over 50% in size; note: potency is the fitted concentration of half-maximal effect). Put shortly:
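Quantitative HTS of the Tox21 10K library run in parallel with the beta-lactamase reporter read. HEK 293T cells carrying a UAS-driven bla reporter got compound and 50 uM CDCA (final) for 16 h; ATP-based luminescence followed.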

Test [11] can be described thus: qHTS assay to identify small molecule antagonists of the vitamin D receptor (VDR) signaling pathway - cell viability counter screen (AID 743225). Note: nearly all actives have a fitted effect of over 50% in size. Note: potency is the fitted concentration of half-maximal effect. An outline of the steps:
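Cells (VDR-UAS-bla HEK 293T) are plated, rested 4 h at 37C, dosed with compound and 3 nM final 1-alpha,25-dihydroxy vitamin D3, and incubated 16 h. Viability is taken from CellTiter-Glo luminescence in the reporter wells.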

A short description of test [12]: qHTS assay to identify small molecule agonists of the AP-1 signaling pathway - cell viability counter screen (AID 1159525; calls by dose curve; note: nearly all actives have a fitted effect of over 55% in size). Put shortly: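 ME-180 AP-1-bla, 2500 cells/well, Opti-MEM + 0.5% dialyzed FBS; overnight 37 °C; cpd 15-pt titration, 5 h 37 °C; CellTiter-Glo 30 min RT; luminescence read; normalised to TOAB and DMSO controls.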
Test [13] concerns the target Peroxisome proliferator-activated receptor delta (Homo sapiens) (UniProt Q03181). The test is described as follows: qHTS assay to identify small molecule agonists of the peroxisome proliferator-activated receptor delta (PPARd) signaling pathway (AID 743212; calls by dose curve; note: % is set by controls: 0 for no effect and ±100 for the full control effect). An outline of the steps: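 GeneBLAzer PPARd UAS-bla HEK293H cells (beta-lactamase reporter under UAS control), plated and rested 5 h at 37 C, then exposed to compounds in DMSO at 37 C; LiveBLAzer B/G FRET substrate added, 2 h room temperature, fluorescence read.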

In test [14] the target is Vitamin D3 receptor (Homo sapiens) (UniProt P11473). The test is described as follows: qHTS assay to identify small molecule agonists of the vitamin D receptor (VDR) signaling pathway (AID 743222; calls by dose curve; note: % is set by controls: 0 for no effect and ±100 for the full control effect). Put shortly: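 Quantitative HTS agonist-mode screen: compounds in DMSO were pin-transferred onto VDR-bla cells and incubated 16 h at 37C, 5% CO2. Reporter activity was detected with LiveBLAzer B/G FRET substrate after 2 h at room temperature.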

The target is the same in test [15]. The test is described as follows: qHTS assay to identify small molecule antagonists of the vitamin D receptor (VDR) signaling pathway (AID 743223; active = well fitted inhibition curve with a large enough effect in the signal ratio in the repeat runs, not every such curve was filed as active; the % refers to the signal ratio; note: potency is the fitted concentration of half-maximal effect). An outline of the steps:
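Fluorescence from LiveBLAzer B/G FRET substrate, read after 2 h at room temperature, reflects beta-lactamase reporter activity in VDR-bla cells treated 16 h at 37C with compounds and agonist 1alpha,25-dihydroxyvitamin D3 (3 nM final).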

Test [16] in a line: qHTS assay to identify small molecule agonists of the vitamin D receptor (VDR) signaling pathway - cell viability counter screen (AID 743224). An outline of the steps:
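Viability is measured in the same wells as the VDR-bla reporter assay: after 16 h compound treatment and 2 h substrate loading, CellTiter-Glo is added and luminescence read 30 min later.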

For test [17], the target named is Nuclear receptor ROR-gamma (Homo sapiens) (UniProt P51449). Briefly: qHTS assay to identify small molecule antagonists of the retinoid-related orphan receptor gamma (ROR-gamma) signaling pathway (AID 1159521; note: nearly all actives have a fitted effect of over 50% in size; note: potency is the fitted concentration of half-maximal effect). An outline of the steps: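 RORγ antagonism is scored from reduced reporter luminescence in Tet-on CHO cells. Induction used 1 uM final doxycycline hyclate for 16 h at 37 C, following a 2 h compound exposure.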

In test [18] the target is Peroxisome proliferator-activated receptor delta (Homo sapiens) (UniProt Q03181). The test is described as follows: qHTS assay to identify small molecule antagonists of the peroxisome proliferator-activated receptor delta (PPARd) signaling pathway (AID 743215; active = well fitted inhibition curve with a large enough effect in the signal ratio in the repeat runs, not every such curve was filed as active; the % refers to the signal ratio;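 note: cells stimulated with agonist L165041 at 300 nM final during compound exposure; potency is the fitted concentration of half-maximal effect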). Put shortly: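 Inhibition of L165041-driven (300 nM final) PPARd signaling is scored in HEK293H UAS-bla cells. Exposure lasts 17 h at 37 C; beta-lactamase activity is then read by FRET substrate fluorescence after 2 h at room temperature.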

Results filed as inconclusive are left out. Values without a mark were called inactive. Active and inactive are the calls of the source. Unless noted, calls come from the whole dose curve; as a rule, active = well fitted curve in the direction sought with a large enough effect in the repeat runs; inconclusive = weak or mixed curves; inactive = no such curve, though single readings can be large; an effect the other way counts as inactive or inconclusive.

Sequence of Peroxisome proliferator-activated receptor delta (Homo sapiens) (Q03181 whole entry, looked up): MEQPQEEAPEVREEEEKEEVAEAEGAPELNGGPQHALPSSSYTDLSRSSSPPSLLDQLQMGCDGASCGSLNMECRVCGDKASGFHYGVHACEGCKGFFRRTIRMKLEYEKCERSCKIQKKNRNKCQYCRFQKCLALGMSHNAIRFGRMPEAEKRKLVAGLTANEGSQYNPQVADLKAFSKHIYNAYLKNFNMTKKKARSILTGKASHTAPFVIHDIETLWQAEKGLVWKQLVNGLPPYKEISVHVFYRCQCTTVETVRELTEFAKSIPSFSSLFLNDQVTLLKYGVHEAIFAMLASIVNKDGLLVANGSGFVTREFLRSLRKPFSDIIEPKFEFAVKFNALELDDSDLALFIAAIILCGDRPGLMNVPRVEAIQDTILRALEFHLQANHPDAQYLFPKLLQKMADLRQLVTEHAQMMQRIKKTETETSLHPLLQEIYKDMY
Sequence of Retinoic acid receptor RXR-alpha (Homo sapiens) (P19793 whole entry, looked up): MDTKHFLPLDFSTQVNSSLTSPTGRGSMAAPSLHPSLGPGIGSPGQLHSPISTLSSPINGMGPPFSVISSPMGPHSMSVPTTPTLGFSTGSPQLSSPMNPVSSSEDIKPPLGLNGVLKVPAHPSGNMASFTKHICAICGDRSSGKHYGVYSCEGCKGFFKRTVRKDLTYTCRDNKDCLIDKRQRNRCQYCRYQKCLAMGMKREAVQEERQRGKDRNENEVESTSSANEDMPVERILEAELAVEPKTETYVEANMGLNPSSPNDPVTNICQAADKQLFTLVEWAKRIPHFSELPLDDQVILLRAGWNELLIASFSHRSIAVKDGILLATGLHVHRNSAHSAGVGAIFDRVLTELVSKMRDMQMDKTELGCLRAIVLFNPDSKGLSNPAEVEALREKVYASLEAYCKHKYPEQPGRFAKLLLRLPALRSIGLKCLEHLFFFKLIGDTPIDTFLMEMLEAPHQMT
Sequence of Vitamin D3 receptor (Homo sapiens) (P11473 whole entry, looked up): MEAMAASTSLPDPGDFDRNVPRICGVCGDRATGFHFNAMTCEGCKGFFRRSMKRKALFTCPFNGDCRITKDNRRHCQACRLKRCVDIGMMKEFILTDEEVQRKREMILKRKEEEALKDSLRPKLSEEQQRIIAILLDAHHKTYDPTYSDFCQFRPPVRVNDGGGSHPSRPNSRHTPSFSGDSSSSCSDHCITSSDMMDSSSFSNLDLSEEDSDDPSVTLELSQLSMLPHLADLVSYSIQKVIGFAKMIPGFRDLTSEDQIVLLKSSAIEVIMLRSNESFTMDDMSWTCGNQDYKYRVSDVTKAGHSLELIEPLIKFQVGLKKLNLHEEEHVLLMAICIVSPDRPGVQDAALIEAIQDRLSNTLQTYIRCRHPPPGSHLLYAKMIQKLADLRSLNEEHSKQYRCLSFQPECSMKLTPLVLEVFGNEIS

`CCC1(C)C(=O)N(Cl)C(=O)N1Cl` (centres undefined): the Potency entry in test [1], in [2], in test [3], in test [4], in test [5] and in test [6] was “inactive” each time.
As for `CCCCCCCCc1ccc(Nc2ccc(CCCCCCCC)cc2)cc1`, the Potency result in [1], in [2], in test [3], in test [4], in test [5] and in test [6] was “inactive” each time.
Turning to `CN1CC[C@H](c2c(O)cc(O)c3c(=O)cc(-c4ccccc4Cl)oc23)[C@H](O)C1`, the Potency entry in [7], in test [8], in test [9], in test [10], in test [11] and in test [12] was “inactive” each time. Also, in test [4], the Potency entry is “inactive”. Besides, the Potency was 0.237 µM (active) in test [1] and 0.0668 µM (active) in [6].
Turning to `O=C(N[C@H](CO)[C@H](O)c1ccc([N+](=O)[O-])cc1)C(Cl)Cl`, the Potency result in test [7], in test [8], in test [9], in [1], in test [2] and in test [3] was “inactive” each time. For the same compound, the Potency entry in [4] and in test [5] was “inactive” each time. Moreover, the call in [13] was inactive.
Consider `CN1CCN(CCCN2c3ccccc3Sc3ccc(Cl)cc32)CC1`, for which the Potency in test [7] is 26.6 µM (active); in test [8] it was 26.6 µM (active); in test [9] it was 26.6 µM (active); in test [10] it was 23.7 µM (active); in test [4] it was 9.52 µM (active); in test [6] it was 26.6 µM (active). The result in [13] and in [14] was inactive. Moreover, the Potency entry in test [1], in test [12] and in test [5] was “inactive” each time.
Regarding `CC(C)(c1ccc(Oc2ccc(N)cc2)cc1)c1ccc(Oc2ccc(N)cc2)cc1`, in [1], the Potency is 61.1 µM (active). The Potency result in test [12], in [4], in [5] and in test [6] was “inactive” throughout.
Consider `CC(C)C(=O)C(C)C`, for which the Potency result in test [1], in test [12], in test [2], in [4], in test [5] and in test [6] was “inactive” throughout.
Regarding `COc1cc2ncnc(Nc3cccc(Cl)c3)c2cc1OC`, the activity, negative = cytotoxicity in [1] is -2.63% [at 19 µM]. The viability change, negative = cytotoxic in [12] is -9.86% [at 15.8 µM]. Moreover, the activation in test [3] is -15.1% [at 15.8 µM]. In addition, the activity change, negative = cytotoxicity in test [4] was -0.839% [at 15.8 µM]; in test [5] it was 0.617% [at 19 µM].
For `Cc1cc(F)ccc1-c1cc(N2CC[C@@H](O)[C@H]2CO)ncc1N(C)C(=O)C(C)(C)c1cc(C(F)(F)F)cc(C(F)(F)F)c1`, the Potency in test [7] was 13.6 µM (active); in [8], 13.6 µM (active); in test [9] it was 13.6 µM (active); in [10], 15.3 µM (active); in test [15], 21.5 µM (active); in test [16], 10.8 µM (active). Besides, the Potency in [11] was 13.6 µM (active); in test [1], 53.6 µM (active); in test [4], 17.1 µM (active); in test [6], 42.6 µM (active). In addition, the Potency result in [5] was “inactive”.
On to `Cc1cc(C)c(O)c(C(C)(C)C)c1`, for which the Potency result in [17], in [12], in test [3] and in [6] was “inactive” throughout.
On to `Oc1cccc2c(O)cccc12`, for which the Potency in [17] is 68.6 µM (active). The Potency entry in test [3] and in [5] was “inactive” in each case.
On to `CC/C=C(\C)C=O`, for which the Potency result in test [17], in test [12], in [2], in test [3], in test [4] and in [5] was “inactive” throughout.
`CCCCCCCCCCCCN1CCCC1=O`: the results for the Potency in test [7], in test [16] and in test [4] were 54.9 µM (active), 49 µM (active) and 54.9 µM (active), respectively. The call in [13] and in [14] was inactive. The Potency result in [17], in test [3], in test [5] and in test [6] was “inactive” in each case.
Regarding `CCN(CC)c1ccc(N=Nc2ccccc2)cc1`, the Potency entry in test [1] and in [6] was “inactive” in each case. Besides, the Potency in [4] is 19.5 µM (active).
In the case of `N#Cc1nc(Cl)c(Cl)c(Cl)c1Cl`, the Potency in [7] was 7.76 µM (active); in test [8], 15.5 µM (active); in test [18], 7.76 µM (active); in [9] it was 13.8 µM (active); in test [15], 6.92 µM (active); in [16] it was 11 µM (active). The values for the Potency in test [11], in [1] and in test [4] were 19.5 µM (active), 1.93 µM (active) and 15.5 µM (active), respectively. Also, in test [14], the call was inactive.
Regarding `c1ccc2occc2c1`, the Potency in test [16] was 49 µM (active); in test [3], 12.3 µM (active). Moreover, the Potency entry in test [17], in test [12], in test [4] and in test [5] was “inactive” each time.
As for `C/C(=C\c1ccc(C(=O)O)cc1)c1ccc2c(c1)C(C)(C)CCC2(C)C`, the Potency entry in test [17], in test [2], in test [4] and in test [5] was “inactive” throughout. Moreover, in test [3], the Potency is 0.952 µM (active).
Consider `CC(c1cc(C(C)(C)C)cc(C(C)(C)C)c1O)c1cc(C(C)(C)C)cc(C(C)(C)C)c1O`, for which the results for the Potency in [17] and in test [3] were 19.3 µM (active) and 3.47 µM (active), respectively. Moreover, the Potency result in test [12], in test [2] and in test [5] was “inactive” throughout.
